Columns and labels:
Assay in all cases: SPOT peptide array binding signal intensity (averaged, normalized) (arbitrary units (background-subtracted, floor 0; scale differs between SH3 domains)); higher = stronger binding of the SH3 domain to the peptide
ScBbc1 = molecular target: ScBbc1
Procedure, shortened: (§1)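 E. coli BL21(DE3) was used to express GST-fused SH3 domains from four yeast species, which were then purified on glutathione Sepharose. These were incubated at 10 μg/ml in TBS-based blocking buffer overnight at 4°C on cellulose membranes carrying synthetic 15-mer peptides, in which cysteines were replaced by serines. Binding signal is the replicate average of normalized, background-subtracted spot intensity, in arbitrary units that differ between domains.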

ScBem1-D1 = molecular target: ScBem1-D1
Procedure, shortened: as §1

ScBzz1-D1 = molecular target: ScBzz1-D1
Procedure, shortened: as §1

ScBzz1-D2 = molecular target: ScBzz1-D2
Procedure, shortened: as §1

ScCyk3 = molecular target: ScCyk3
Procedure, shortened: as §1

ScFus1 = molecular target: ScFus1
Procedure, shortened: as §1

ScHof1 = molecular target: ScHof1
Procedure, shortened: as §1

ScHse1 = molecular target: ScHse1
Procedure, shortened: as §1

ScLsb1 = molecular target: ScLsb1
Procedure, shortened: as §1

ScLsb2 = molecular target: ScLsb2
Procedure, shortened: as §1

ScLsb3 = molecular target: ScLsb3
Procedure, shortened: as §1

ScLsb4 = molecular target: ScLsb4
Procedure, shortened: as §1

ScMyo3 = molecular target: ScMyo3
Procedure, shortened: as §1

ScMyo5 = molecular target: ScMyo5
Procedure, shortened: as §1

ScNbp2 = molecular target: ScNbp2
Procedure, shortened: as §1

ScPex13 = molecular target: ScPex13
Procedure, shortened: as §1

ScRvs167 = molecular target: ScRvs167
Procedure, shortened: as §1

ScSho1 = molecular target: ScSho1
Procedure, shortened: as §1

ScSla1-D1-D2 = molecular target: ScSla1-D1-D2
Procedure, shortened: as §1

ScSla1-D3 = molecular target: ScSla1-D3
Procedure, shortened: as §1

SpAbp1-D1 = molecular target: SpAbp1-D1
Procedure, shortened: as §1

SpBbc1 = molecular target: SpBbc1
Procedure, shortened: as §1

SpBzz1-D1 = molecular target: SpBzz1-D1
Procedure, shortened: as §1

SpBzz1-D2 = molecular target: SpBzz1-D2
Procedure, shortened: as §1

SpCyk3 = molecular target: SpCyk3
Procedure, shortened: as §1

SpHof1 = molecular target: SpHof1
Procedure, shortened: as §1

SpHof1-2 = molecular target: SpHof1-2
Procedure, shortened: as §1

SpHof1-3 = molecular target: SpHof1-3
Procedure, shortened: as §1

SpHse1 = molecular target: SpHse1
Procedure, shortened: as §1

SpLsb1 = molecular target: SpLsb1
Procedure, shortened: as §1

SpLsb4 = molecular target: SpLsb4
Procedure, shortened: as §1

SpMyo1 = molecular target: SpMyo1
Procedure, shortened: as §1

SpNbp2 = molecular target: SpNbp2
Procedure, shortened: as §1

SpPex13 = molecular target: SpPex13
Procedure, shortened: as §1

SpRvs167 = molecular target: SpRvs167
Procedure, shortened: as §1

SpSla1-D1-D2 = molecular target: SpSla1-D1-D2
Procedure, shortened: as §1

SpSla1-D3 = molecular target: SpSla1-D3
Procedure, shortened: as §1

Binder: HPRFVSPRIPSRIVK
- SPOT peptide array binding signal intensity (ScBbc1): 283
- SPOT peptide array binding signal intensity (ScBem1-D1): 21.5
- SPOT peptide array binding signal intensity (ScBzz1-D1): 62
- SPOT peptide array binding signal intensity (ScBzz1-D2): 73.5
- SPOT peptide array binding signal intensity (ScCyk3): 12
- SPOT peptide array binding signal intensity (ScFus1): 147
- SPOT peptide array binding signal intensity (ScHof1): 8.75
- SPOT peptide array binding signal intensity (ScHse1): 820
- SPOT peptide array binding signal intensity (ScLsb1): 531
- SPOT peptide array binding signal intensity (ScLsb2): 694
- SPOT peptide array binding signal intensity (ScLsb3): 2050
- SPOT peptide array binding signal intensity (ScLsb4): 114
- SPOT peptide array binding signal intensity (ScMyo3): 27
- SPOT peptide array binding signal intensity (ScMyo5): 32.5
- SPOT peptide array binding signal intensity (ScNbp2): 510
- SPOT peptide array binding signal intensity (ScPex13): 86.2
- SPOT peptide array binding signal intensity (ScRvs167): 820
- SPOT peptide array binding signal intensity (ScSho1): 256
- SPOT peptide array binding signal intensity (ScSla1-D1-D2): 720
- SPOT peptide array binding signal intensity (ScSla1-D3): 36
- SPOT peptide array binding signal intensity (SpAbp1-D1): 180
- SPOT peptide array binding signal intensity (SpBbc1): 19
- SPOT peptide array binding signal intensity (SpBzz1-D1): 350
- SPOT peptide array binding signal intensity (SpBzz1-D2): 1
- SPOT peptide array binding signal intensity (SpCyk3): 4
- SPOT peptide array binding signal intensity (SpHof1): 145
- SPOT peptide array binding signal intensity (SpHof1-2): 15.8
- SPOT peptide array binding signal intensity (SpHof1-3): 295
- SPOT peptide array binding signal intensity (SpHse1): 318
- SPOT peptide array binding signal intensity (SpLsb1): 1380
- SPOT peptide array binding signal intensity (SpLsb4): 2670
- SPOT peptide array binding signal intensity (SpMyo1): 49
- SPOT peptide array binding signal intensity (SpNbp2): 78.5
- SPOT peptide array binding signal intensity (SpPex13): 32
- SPOT peptide array binding signal intensity (SpRvs167): 254
- SPOT peptide array binding signal intensity (SpSla1-D1-D2): 1.5
- SPOT peptide array binding signal intensity (SpSla1-D3): 11

From the supplement of paper PMC4466140
